# From the OligoGym collection
# Target: LEPRE1
# Assay: pooled miR-30 sensor sort-seq; sequence = guide strand
# Settings: shRNA
# Also: reference of the scale not given here.
row,Sequence,sensor-assay potency score (higher = more potent)
1,TCCAGCTCCATCTCTTCGCTGA,-0.664
2,TTGAGTCTCAAGATCCTTGAAG,-0.379
3,TGCAGCAACAGCTTTCTCCAAC,-1.07
4,TTTCTCTTGCAATCTCTTGGGA,-0.177
5,TGTATCGCTGTCATGCAGCGGC,-0.603
6,TTCTCCAACTTGTTGATCTTGA,0.193
7,TAGAGTCGCACTCCCAGTCGAA,-0.94
8,TACACAGACACTTAAGTACTGT,-0.0661
9,TTCTCTTGCAATCTCTTGGGAA,-0.439
10,TTGGTAATAGTCTAGGTTCTGC,-0.468
11,TACTGTATCGCTGTCATGCAGC,-0.397
12,TTGTTGATCTTGAAGTAGGCGA,-0.0372

# Target: LGALS1
# Assay: as above
# Settings: shRNA
row,Sequence,sensor-assay potency score (higher = more potent)
1,ATTTGATCTTGAAGTCACCGTC,0.155
2,TTGAGATTCAGGTTGCTGGCGA,0.199
3,TTCAGCACGAAGCTCTTAGCGT,-0.712
4,TTTGATCTTGAAGTCACCGTCA,0.476
5,TTCGTATCCATCTGGCAGCTTG,-0.744
6,TTGATCTTGAAGTCACCGTCAG,0.0268
7,TTGCACACGATGGTGTTGGCGT,-0.422
8,TGATCTTGAAGTCACCGTCAGC,-1.02
9,TTGACGGTCAGGTTGGCCTGGT,-0.281
10,TTGCTGTTGCACACGATGGTGT,-0.61

# Target: LGALS7B
# Assay: as above
# Settings: shRNA
row,Sequence,sensor-assay potency score (higher = more potent)
1,TTACATGGAACCTGCTGGCATT,-1.13
2,TGCTGTTGAAGACCACCTCCGA,-0.584
3,ATTGGGAGGAACCAAGCCGCGA,-1.73
